# Experimental data from PubChem BioAssay AID651640 (Broad Institute, 2012).
# About 6,000 (1.7%) of roughly 350,000 compounds were called active. About 5% were inconclusive and are not listed. The entries come from a sample that favours actives as a whole. Values without a mark were called inactive. Rule as the data show it: active = CPE inhibition above about 20% (passing the limit was not always enough); inconclusive = no clear call, values can overlap the other calls; tested in BHK-21 cells.
# Assay: inhibitors of DENV2 cytopathic effect, primary screen, cell-based, plate reader, single concentration (AID 651640);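 also: 0% = median of neutral control wells and 100% = median of positive control wells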
# Conditions: DENV2-infected cells, cytopathic effect rescue, at 9.99 µM, hits give high values
row,Compound,CPE inhibition
1,CC(C)CC#Cc1cnc2c(c1)C(=O)N([C@@H](C)CO)C[C@H](C)[C@@H](CN(C)C(=O)c1ccc(F)cc1)O2,-4.54%
2,O=S(=O)(c1ccccc1)N1CCCCN2[C@@H](CO)[C@H](c3ccc(C#Cc4cccnc4)cc3)[C@@H]2C1,17.6%
3,C[C@@H]1CN([C@H](C)CO)C(=O)c2cccc(NC(=O)NC3CCCCC3)c2O[C@H]1CN(C)Cc1ccc(C(F)(F)F)cc1,0.691%
4,C[C@@H]1CN([C@@H](C)CO)C(=O)c2cc(NC(=O)C3CCCCC3)ccc2O[C@@H](C)CCCCO[C@@H]1CN(C)C(=O)Nc1ccccc1,-1.11%
5,COC(=O)[C@]12CCCCC=C1N(Cc1ccc3c(c1)OCO3)C(=O)[C@H](CC(=O)N1CCOCC1)C2,8.62%
6,C[C@H](CO)N1C[C@H](C)[C@@H](CN(C)C(=O)Nc2ccc3c(c2)OCO3)OCCCC[C@H](C)Oc2ccc(NC(=O)Nc3ccc4c(c3)OCO4)cc2C1=O,0.76%
7,O=C(NS(=O)(=O)c1cccs1)[C@H]1O[C@@H](n2ccc(=O)[nH]c2=O)[C@H](O)[C@@H]1O,77.5% (active)
8,C[C@@H]1CN([C@@H](C)CO)C(=O)c2cc(/C=C/c3ccccc3)cnc2O[C@H]1CN(C)C(=O)Nc1ccc(C(F)(F)F)cc1,22.8% (active)
9,CN(C)C(=O)c1cccc(-c2ccc(C3[C@H]4CNC[C@@H]3N4C(=O)Nc3ccccc3F)cc2)c1 (some centres not stated),23.3% (active)
10,C[C@@H]1CN([C@H](C)CO)C(=O)c2cc(NC(=O)NC3CCCCC3)ccc2O[C@H]1CN(C)S(C)(=O)=O,2.68%
11,O=C(Cc1ccccn1)N[C@@H]1CC[C@H](CCn2cc(-c3ccc(F)cc3)nn2)O[C@@H]1CO,-1.64%
12,COc1ccc(NC(=O)Nc2ccc3c(c2)C(=O)N([C@@H](C)CO)C[C@H](C)[C@H](CN(C)S(=O)(=O)c2ccccc2)OCCCC[C@@H](C)O3)cc1,0.841%
13,COc1ccc(S(=O)(=O)Nc2cccc3c2O[C@@H](CN(C)S(=O)(=O)c2ccc(F)cc2)[C@H](C)CN([C@H](C)CO)C3=O)cc1,-7.57%
14,CO[C@H]1CN(C)C(=O)c2ccc(NC(=O)C3CCOCC3)cc2OC[C@H](C)NC[C@H]1C,-0.477%
15,O=C(c1ccccc1F)N1C[C@@H]2[C@H](c3ccccc31)[C@H](CO)N2C(=O)C1CCCC1,-9.77%
16,CN1C[C@H]2[C@@H](c3ccccc31)[C@@H](CO)N2C(=O)Nc1ccccc1,58.5% (active)
17,C[C@H](CO)N1C[C@H](C)[C@H](CN(C)C(=O)C2CCC2)Oc2ncc(C#CCc3ccccc3)cc2C1=O,-7.04%
18,CCOC(=O)N1CCN(Cc2nc3cc(NC(=O)CC)ccc3n2CC)CC1,38.6% (active)
19,C[C@H](CO)N1C[C@H](C)[C@H](CN(C)C(=O)Nc2ccc(C(F)(F)F)cc2)OCCCC[C@H](C)Oc2ccc(NC(=O)C3CCCCC3)cc2C1=O,21.9% (active)
20,CO[C@@H]1CN(C)C(=O)c2cc(NS(=O)(=O)c3cn(C)cn3)ccc2OC[C@@H](C)N(CCC(F)(F)F)C[C@H]1C,-9.32%
21,C[C@@H]1CN([C@@H](C)CO)S(=O)(=O)c2ccc(C#CCC3CCCC3)cc2O[C@@H]1CN(C)C,-3.23%
22,O=C(CN1CCC(O)(c2cccc(C(F)(F)F)c2)CC1)NCCc1ccccc1,24.3% (active)
23,O=C(NCc1ccccc1)c1ccc(S(=O)(=O)Nc2cccc(C(F)(F)F)c2)cc1,2.44%
24,CCCNC(=O)C[C@@H]1CC[C@H]2[C@@H](COC[C@H](O)CN2C(=O)Nc2ccc(Cl)c(Cl)c2)O1,2.89%

row,Compound,CPE inhibition
1,CCCN1C[C@H](C)[C@H](OC)CN(C)C(=O)c2cc(NC(=O)C3CCOCC3)ccc2OC[C@@H]1C,-12%
2,COc1ccc(C(=O)NCCCN2CCOCC2)cc1Br,8.89%
3,CC(C)NC(=O)Nc1cccc2c1O[C@@H](CN(C)Cc1ccc(C(=O)O)cc1)[C@@H](C)CN([C@H](C)CO)C2=O,-5.2%
4,O=C(C1CCCCC1)N1CC2(C1)[C@H](c1ccccc1)[C@@H](CO)N2CCC(F)(F)F,34.6% (active)
5,C[C@@H]1CN([C@H](C)CO)C(=O)c2cccc(NS(=O)(=O)c3ccc(F)cc3)c2O[C@@H]1CN(C)C(=O)Nc1ccc(F)cc1,10.9%
6,COc1ccc(S(=O)(=O)N(C)C[C@H]2OCCCC[C@@H](C)Oc3ccc(NC(=O)NC(C)C)cc3C(=O)N([C@H](C)CO)C[C@H]2C)cc1,-2.15%
7,Cc1ccc2nc(-c3ccc(CN4CCC(n5cc(-c6ccccc6)[nH]c5=O)CC4)cc3)c(-c3ccccc3)nc2c1,-12.7%
8,Clc1ccc(-c2csc(-c3ccncc3)n2)cc1,2.38%
9,CCCNC(=O)N1C[C@@H](O)COC[C@@H]2O[C@H](CC(=O)N3CCN(C)CC3)CC[C@H]21,0.94%
10,O=C(Nc1ccccc1F)N[C@@H]1C=C[C@H](CC(=O)N2CCCCC2)O[C@@H]1CO,-0.192%
11,O=C(C[C@H]1C[C@H]2c3cc(NC(=O)Nc4ccc(F)cc4)ccc3O[C@H]2[C@H](CO)O1)NCC1CC1,-5.03%
12,O=C(OCc1ccccc1)N1CCC2CC1c1cc(N3CCN(S(=O)(=O)c4cc(Cl)cc(Cl)c4)CC3)ccc12 (configuration not stated),-5.76%
13,COCC#Cc1cnc2c(c1)C(=O)N([C@@H](C)CO)C[C@@H](C)[C@H](CN(C)C(=O)C1CCOCC1)O2,4.93%
14,C[C@H](CO)N1C[C@H](C)[C@H](CN(C)Cc2ccc(-c3ccccc3)cc2)Oc2ccc(NS(=O)(=O)c3ccccc3)cc2C1=O,0.672%
15,O=C(Cc1ccccc1)N1C[C@@H]2[C@H](c3ccccc31)[C@@H](CO)N2C(=O)C1CC1,-0.201%
16,C[C@@H]1CN([C@@H](C)CO)C(=O)Cc2cc(NC(=O)Nc3ccc(C(F)(F)F)cc3)ccc2O[C@H]1CN(C)Cc1ccc(C(=O)O)cc1,30.9% (active)
17,C[C@@H]1CN([C@@H](C)CO)C(=O)c2cc(NC(=O)Nc3cccc4ccccc34)ccc2O[C@H]1CN(C)Cc1ccc(Oc2ccccc2)cc1,29.3% (active)
18,C[C@H]1CN([C@@H](C)CO)C(=O)c2cc(NS(=O)(=O)c3cccs3)ccc2O[C@@H]1CN(C)C(=O)Nc1cccc2ccccc12,-2.31%
19,CS(=O)(=O)N1CC2(C1)[C@H](c1ccccc1)[C@@H](CO)N2C(=O)c1ccccc1,0.143%
20,COc1cccc(C#Cc2cnc3c(c2)C(=O)N([C@H](C)CO)C[C@@H](C)[C@@H](CN(C)C(=O)C2CCC2)O3)c1,-2.93%
21,C[C@H]1CCCCO[C@@H](CN(C)S(=O)(=O)c2cccs2)[C@@H](C)CN([C@@H](C)CO)C(=O)c2cc(NS(=O)(=O)c3ccc(Cl)cc3)ccc2O1,-0.143%
22,COc1ccc(S(=O)(=O)N(C)C[C@@H]2OCCCC[C@@H](C)Oc3ccc(NC(=O)c4ccccc4)cc3C(=O)N([C@@H](C)CO)C[C@H]2C)cc1,53.6% (active)
23,CCCNC(=O)N1[C@H](CO)[C@@H]2c3ccccc3N(C(=O)C3CCOCC3)C[C@@H]21,9.68%
